Assay results published in PubChem BioAssay (NCATS).
A number with no mark means an inactive call. Inconclusive results are not listed. Activity calls are given as the source filed them. Calls follow the shape of the dose curve; as a rule, active = well fitted activation curve with a large enough effect; inconclusive = small, poorly fitted or top-dose-only effect; inactive = flat fitted curve, though single readings scatter.

test: Cellular Toxicity (caspase-3) Mesangial (AID 660); details: mesangial cells, normalized: DMSO 0%, 100 µM tamoxifen 100%; at 91.7 µM (top of the series);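 also: combined caspase 3 and 7 activity read by Caspase-Glo luminescence; cells exposed to compound for 16 h before the caspase read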
In short: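 Seed cells derived from normal human renal glomeruli, incubate 5 h, add compounds across concentrations and incubate 16 h at 37 °C. Caspase 3/7 activation is then quantified by luciferase light, with AC50 derived by Hill modeling.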

Row | Structure (SMILES) | caspase-3 activation
1 | O=c1c(O)c(-c2ccc(O)cc2)oc2cc(O)cc(O)c12 | -0.85%
2 | O=c1cc(-c2ccc(O)cc2)oc2cc(O)cc(O)c12 | -2.47%
3 | O=c1c(-c2ccc(O)cc2)coc2cc(O)ccc12 | -3.39%
4 | O=C(O)c1cc(O)c2c(c1)C(=O)c1cccc(O)c1C2=O | -1.07%
5 | CC(=O)c1ccc(S(=O)(=O)NC(=O)NC2CCCCC2)cc1 | 0.0312%
6 | CC(=O)O[C@]1(C(C)=O)CC[C@H]2[C@@H]3C=C(Cl)C4=CC(=O)[C@@H]5C[C@@H]5[C@]4(C)[C@H]3CC[C@@]21C | -0.0763%
7 | CCn1cc(C(=O)O)c(=O)c2ccc(C)nc21 | -0.0498%
8 | O=C(O)Cc1cccc2ccccc12 | 0.654%
9 | CCCCC1C(=O)N(c2ccccc2)N(c2ccccc2)C1=O | 0.46%
10 | CN(C)CCC(c1ccccc1)c1ccccn1 (stereo unspecified) | 0.331%
11 | CCCNC(=O)NS(=O)(=O)c1ccc(Cl)cc1 | -0.968%
12 | CC1=C(/C=C/C(C)=C/C=C/C(C)=C/C(=O)Nc2ccc(O)cc2)C(C)(C)CCC1 | 91% (active)
13 | O=c1[nH]cnc2c1ncn2[C@H]1CC[C@@H](CO)O1 | -0.684%
14 | O=C1NC(=O)C(c2ccccc2)(c2ccccc2)N1 | 0.351%

test: Cellular Toxicity (caspase-3) SK-N-SH (AID 661); details: SK-N-SH caspase-3 activation, qHTS; series mostly up to 91.7 µM; caspase-3 activation: at the top concentration;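 also: cells exposed to compound for 16 hours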; also: potency is read from the fitted curve at half-maximal effect;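 as to caspase-3 activation: 0% = DMSO basal and 100% = 10 µM staurosporine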
In short: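 Cells were seeded and incubated 5 hr at 37 °C, dosed with compound over a concentration range for 16 hr, then given Caspase-Glo 3/7 reagent for 1 hr at room temperature before luminescence reading.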

Row | Structure (SMILES) | caspase-3 activation [%] | Potency
15 | O=c1c(O)c(-c2ccc(O)cc2)oc2cc(O)cc(O)c12 | -0.816 | 
16 | O=c1cc(-c2ccc(O)cc2)oc2cc(O)cc(O)c12 | 5.2 | 
17 | O=c1c(-c2ccc(O)cc2)coc2cc(O)ccc12 | -4.65 | 
18 | O=C(O)c1cc(O)c2c(c1)C(=O)c1cccc(O)c1C2=O | -3.89 | 
19 | CC(=O)c1ccc(S(=O)(=O)NC(=O)NC2CCCCC2)cc1 | 0.234 | 
20 | CC(=O)O[C@]1(C(C)=O)CC[C@H]2[C@@H]3C=C(Cl)C4=CC(=O)[C@@H]5C[C@@H]5[C@]4(C)[C@H]3CC[C@@]21C | 0.659 | 
21 | CCn1cc(C(=O)O)c(=O)c2ccc(C)nc21 | -1.31 | 
22 | O=C(O)Cc1cccc2ccccc12 | -0.985 | 
23 | CCCCC1C(=O)N(c2ccccc2)N(c2ccccc2)C1=O | 0.729 | 
24 | CN(C)CCC(c1ccccc1)c1ccccn1 (stereo unspecified) | -0.316 | 
25 | CCCNC(=O)NS(=O)(=O)c1ccc(Cl)cc1 | 0.554 | 
26 | CC1=C(/C=C/C(C)=C/C=C/C(C)=C/C(=O)Nc2ccc(O)cc2)C(C)(C)CCC1 |  | 31.6 µM (active)
27 | O=c1[nH]cnc2c1ncn2[C@H]1CC[C@@H](CO)O1 | -1.2 | 
28 | O=C1NC(=O)C(c2ccccc2)(c2ccccc2)N1 | -1.04 | 

test: Cellular Toxicity (caspase-3) H-4-II-E (AID 663); details: H-4-II-E rat hepatoma, scaled: DMSO 0%, 100 µM tamoxifen 100%; at 92.2 µM (top of the series);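 also: cells exposed to compound for 16 hr before readout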
In short: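 Caspase 3/7 activation measured in H-4-II-E cells in complete culture medium after 16 hr treatment at 37 °C, using luciferase-coupled substrate readout; AC50 values come from Hill-equation fits of normalized concentration-response data.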

Row | Structure (SMILES) | caspase-3 activation
29 | O=c1cc(-c2ccc(O)cc2)oc2cc(O)cc(O)c12 | 9.21%
30 | O=c1c(-c2ccc(O)cc2)coc2cc(O)ccc12 | -2.27%
31 | O=C(O)c1cc(O)c2c(c1)C(=O)c1cccc(O)c1C2=O | 1.57%
32 | CC(=O)c1ccc(S(=O)(=O)NC(=O)NC2CCCCC2)cc1 | 1.08%
33 | CC(=O)O[C@]1(C(C)=O)CC[C@H]2[C@@H]3C=C(Cl)C4=CC(=O)[C@@H]5C[C@@H]5[C@]4(C)[C@H]3CC[C@@]21C | 0.0575%
34 | CCn1cc(C(=O)O)c(=O)c2ccc(C)nc21 | -0.698%
35 | O=C(O)Cc1cccc2ccccc12 | 0.142%
36 | CCCCC1C(=O)N(c2ccccc2)N(c2ccccc2)C1=O | 0.827%
37 | CN(C)CCC(c1ccccc1)c1ccccn1 (stereo unspecified) | 1.53%
38 | CCCNC(=O)NS(=O)(=O)c1ccc(Cl)cc1 | -0.479%
39 | CC1=C(/C=C/C(C)=C/C=C/C(C)=C/C(=O)Nc2ccc(O)cc2)C(C)(C)CCC1 | 91.2% (active)
40 | O=c1[nH]cnc2c1ncn2[C@H]1CC[C@@H](CO)O1 | 0.398%
41 | O=C1NC(=O)C(c2ccccc2)(c2ccccc2)N1 | 0.679%
